Test results from article PMC5540273 (PLoS ONE, 2017).
Where two headings read alike, the source gives them in different places.

What was measured:
GRK7 = conditions: concentration: 1 μM, replicates: in singlicate; n = 1
GSK3A = conditions: concentration: 1 μM, replicates: in singlicate; n = 1
GSK3B = conditions: n = 1
HASPIN = test system: T1, HASPIN; conditions: concentration: 1 μM, replicates: in singlicate; n = 1
T1 construct: gene GSG2

HCK = conditions: concentration: 1 μM, replicates: in singlicate; n = 1
HIPK1 = conditions: concentration: 1 μM, replicates: in singlicate; n = 1
HIPK2 = conditions: concentration: 1 μM, replicates: in singlicate; n = 1
HIPK3 = conditions: concentration: 1 μM, replicates: in singlicate; n = 1
HIPK4 = conditions: concentration: 1 μM, replicates: in singlicate; n = 1
HPK1 = conditions: concentration: 1 μM, replicates: in singlicate; n = 1
HUNK = conditions: concentration: 1 μM, replicates: in singlicate; n = 1
ICK = conditions: concentration: 1 μM, replicates: in singlicate; n = 1
IGF1R = conditions: concentration: 1 μM, replicates: in singlicate; n = 1
IKK-alpha = test system: T2, IKK-alpha; conditions: concentration: 1 μM, replicates: in singlicate; n = 1
T2 construct: gene CHUK

IKK-beta = test system: T3, IKK-beta; conditions: concentration: 1 μM, replicates: in singlicate; n = 1
T3 construct: gene IKBKB

IKK-epsilon = test system: T4, IKK-epsilon; conditions: concentration: 1 μM, replicates: in singlicate; n = 1
T4 construct: gene IKBKE

INSRR = conditions: concentration: 1 μM, replicates: in singlicate; n = 1
INSR = conditions: concentration: 1 μM, replicates: in singlicate; n = 1
IRAK1 = conditions: concentration: 1 μM, replicates: in singlicate; n = 1
IRAK3 = conditions: concentration: 1 μM, replicates: in singlicate; n = 1
[1] = concentration: 1 μM, replicates: in singlicate
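Note: KINOMEscan kinase panel screen.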

Cc1c(Cn2ccn3c(=O)cc(N4CCOCC4)nc23)cccc1C(F)(F)F [GSK2289044]
%Inh (GRK7): 0%
%Inh (GSK3A): 1%
%Inh (GSK3B; [1]): 8%
%Inh (HASPIN): 0%
%Inh (HCK): 0%
%Inh (HIPK1): 0%
%Inh (HIPK2): 0%
%Inh (HIPK3): 24%
%Inh (HIPK4): 0%
%Inh (HPK1): 15%
%Inh (HUNK): 29%
%Inh (ICK): 0%
%Inh (IGF1R): 0%
%Inh (IKK-alpha): 0%
%Inh (IKK-beta): 0%
%Inh (IKK-epsilon): 3%
%Inh (INSRR): 0%
%Inh (INSR): 0%
%Inh (IRAK1): 0%
%Inh (IRAK3): 4%

Cc1c(O)cccc1Nc1ccnc2ccc(C(F)(F)F)cc12.Cl [GW466413]
%Inh (GRK7): 0%
%Inh (GSK3A): 9%
%Inh (GSK3B; [1]): 0%
%Inh (HASPIN): 34%
%Inh (HCK): 43%
%Inh (HIPK1): 0%
%Inh (HIPK2): 0%
%Inh (HIPK3): 0%
%Inh (HIPK4): 0%
%Inh (HPK1): 3%
%Inh (HUNK): 93.4%
%Inh (ICK): 0%
%Inh (IGF1R): 0%
%Inh (IKK-alpha): 8%
%Inh (IKK-beta): 0%
%Inh (IKK-epsilon): 0%
%Inh (INSRR): 0%
%Inh (INSR): 0%
%Inh (IRAK1): 0%
%Inh (IRAK3): 0%

Cc1cccc(-c2nc(-c3ccc(S(C)(=O)=O)cc3)sc2-c2ccnc(NCCc3ccccc3)c2)c1
%Inh (GRK7): 7%
%Inh (GSK3A): 0%
%Inh (GSK3B; [1]): 0%
%Inh (HASPIN): 42%
%Inh (HCK): 0%
%Inh (HIPK1): 15%
%Inh (HIPK2): 0%
%Inh (HIPK3): 6%
%Inh (HIPK4): 8%
%Inh (HPK1): 11%
%Inh (HUNK): 0%
%Inh (ICK): 0%
%Inh (IGF1R): 15%
%Inh (IKK-alpha): 0%
%Inh (IKK-beta): 8%
%Inh (IKK-epsilon): 0%
%Inh (INSRR): 3%
%Inh (INSR): 7%
%Inh (IRAK1): 17%
%Inh (IRAK3): 0%

Cn1ccc2ncnc(Oc3cccc(C(=O)Nc4ccccc4)c3)c21
%Inh (GRK7): 21%
%Inh (GSK3A): 24%
%Inh (GSK3B; [1]): 2%
%Inh (HASPIN): 37%
%Inh (HCK): 8%
%Inh (HIPK1): 0%
%Inh (HIPK2): 30%
%Inh (HIPK3): 5%
%Inh (HIPK4): 0%
%Inh (HPK1): 2%
%Inh (HUNK): 0%
%Inh (ICK): 8%
%Inh (IGF1R): 2%
%Inh (IKK-alpha): 22%
%Inh (IKK-beta): 15%
%Inh (IKK-epsilon): 7%
%Inh (INSRR): 0%
%Inh (INSR): 16%
%Inh (IRAK1): 0%
%Inh (IRAK3): 0%

C[C@@H]1CCCCN1c1cc(-c2ccc3c(N)n[nH]c3c2)nc(N)n1 [GSK2258759]
%Inh (GRK7): 0%
%Inh (GSK3A): 3%
%Inh (GSK3B; [1]): 3%
%Inh (HASPIN): 14%
%Inh (HCK): 0%
%Inh (HIPK1): 0%
%Inh (HIPK2): 0%
%Inh (HIPK3): 14%
%Inh (HIPK4): 0%
%Inh (HPK1): 28%
%Inh (HUNK): 0%
%Inh (ICK): 11%
%Inh (IGF1R): 4%
%Inh (IKK-alpha): 0%
%Inh (IKK-beta): 7%
%Inh (IKK-epsilon): 43%
%Inh (INSRR): 0%
%Inh (INSR): 6%
%Inh (IRAK1): 4%
%Inh (IRAK3): 0%

NC(=O)c1nnc2ccccc2c1N
%Inh (GRK7): 0%
%Inh (GSK3A): 5%
%Inh (GSK3B; [1]): 24%
%Inh (HASPIN): 73%
%Inh (HCK): 0%
%Inh (HIPK1): 45%
%Inh (HIPK2): 50%
%Inh (HIPK3): 37%
%Inh (HIPK4): 4%
%Inh (HPK1): 0%
%Inh (HUNK): 0%
%Inh (ICK): 13%
%Inh (IGF1R): 0%
%Inh (IKK-alpha): 27%
%Inh (IKK-beta): 35%
%Inh (IKK-epsilon): 0%
%Inh (INSRR): 12%
%Inh (INSR): 29%
%Inh (IRAK1): 54%
%Inh (IRAK3): 19%

COc1ccc(CNC(=O)NC2CCN(c3ccnc(Nc4cc(OC)c(OC)c(OC)c4)n3)C2)cc1 (centres unmarked) [GSK1379748]
%Inh (GRK7): 0%
%Inh (GSK3A): 7%
%Inh (GSK3B; [1]): 0%
%Inh (HASPIN): 38%
%Inh (HCK): 0%
%Inh (HIPK1): 0%
%Inh (HIPK2): 8%
%Inh (HIPK3): 33%
%Inh (HIPK4): 0%
%Inh (HPK1): 53%
%Inh (HUNK): 3%
%Inh (ICK): 8%
%Inh (IGF1R): 0%
%Inh (IKK-alpha): 0%
%Inh (IKK-beta): 0%
%Inh (IKK-epsilon): 20%
%Inh (INSRR): 0%
%Inh (INSR): 0%
%Inh (IRAK1): 63%
%Inh (IRAK3): 63%

COc1ccc(C2=C(Nc3cccc(C(=O)O)c3)C(=O)NC2=O)cc1 [SB-390765]
%Inh (GRK7): 12%
%Inh (GSK3A): 7%
%Inh (GSK3B; 1 µM): 31%
%Inh (HASPIN): 28%
%Inh (HCK): 8%
%Inh (HIPK1): 8%
%Inh (HIPK2): 16%
%Inh (HIPK3): 21%
%Inh (HIPK4): 21%
%Inh (HPK1): 0%
%Inh (HUNK): 19%
%Inh (ICK): 29%
%Inh (IGF1R): 0%
%Inh (IKK-alpha): 16%
%Inh (IKK-beta): 23%
%Inh (IKK-epsilon): 3%
%Inh (INSRR): 4%
%Inh (INSR): 13%
%Inh (IRAK1): 28%
%Inh (IRAK3): 0%

Fc1cccc(COc2nnc(-c3ccc4c(c3)CCO4)o2)c1
%Inh (GRK7): 8%
%Inh (GSK3A): 0%
%Inh (GSK3B; [1]): 9%
%Inh (HASPIN): 44%
%Inh (HCK): 0%
%Inh (HIPK1): 25%
%Inh (HIPK2): 23%
%Inh (HIPK3): 0%
%Inh (HIPK4): 3%
%Inh (HPK1): 0%
%Inh (HUNK): 7%
%Inh (ICK): 0%
%Inh (IGF1R): 2%
%Inh (IKK-alpha): 21%
%Inh (IKK-beta): 7%
%Inh (IKK-epsilon): 0%
%Inh (INSRR): 0%
%Inh (INSR): 0%
%Inh (IRAK1): 44%
%Inh (IRAK3): 0%

COc1ccc2nc(-c3cccc(C)n3)nc(Nc3ccncc3)c2c1 [GSK204919]
%Inh (GRK7): 0%
%Inh (GSK3A): 0%
%Inh (GSK3B; [1]): 19%
%Inh (HASPIN): 15%
%Inh (HCK): 0%
%Inh (HIPK1): 0%
%Inh (HIPK2): 0%
%Inh (HIPK3): 11%
%Inh (HIPK4): 0%
%Inh (HPK1): 28%
%Inh (HUNK): 9%
%Inh (ICK): 0%
%Inh (IGF1R): 0%
%Inh (IKK-alpha): 0%
%Inh (IKK-beta): 22%
%Inh (IKK-epsilon): 3%
%Inh (INSRR): 0%
%Inh (INSR): 0%
%Inh (IRAK1): 4%
%Inh (IRAK3): 0%
